Experimental data as given in PubChem BioAssay (NCATS).
Where “and” joins values, the source holds several entries; their conditions need not be identical. Equal entries are not always repeated. Records with an inconclusive call do not appear. Calls of active or inactive are those of the source. Unless noted, the call rests on the fitted dose curve; in most records, active means well fitted activation curve with a large enough effect; inconclusive means small, poorly fitted or top-dose-only effect; inactive means no such curve, though single readings can be large or run the other way.

biological target: Cellular tumor antigen p53 (Homo sapiens) (UniProt P04637); experiment: Primary qHTS for small molecule compounds that upregulate eGFP-tagged delta133p53alpha (in N-terminal) cells. (AID 2060322); details: NCI-H358 eGFP-delta133p53alpha fluorescence, 24 h; activation: hits give high values;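 further: 0% = DMSO vehicle and 100% = reference activator; nearly all actives have a fitted effect of over 75% in size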
In short: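 NCI-H358 cells pre-induced 24 h with 10 ng/ml doxycycline to express N-terminal eGFP-delta133p53alpha, then dosed 24 h at 37C without doxycycline; fixed, Hoechst-stained, GFP intensity by laser scanning cytometry, normalized to DMSO (0%) and 57.5 uM 5-azacytidine (100%).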

Cellular tumor antigen p53 (Homo sapiens), sequence (P04637 whole entry, looked up): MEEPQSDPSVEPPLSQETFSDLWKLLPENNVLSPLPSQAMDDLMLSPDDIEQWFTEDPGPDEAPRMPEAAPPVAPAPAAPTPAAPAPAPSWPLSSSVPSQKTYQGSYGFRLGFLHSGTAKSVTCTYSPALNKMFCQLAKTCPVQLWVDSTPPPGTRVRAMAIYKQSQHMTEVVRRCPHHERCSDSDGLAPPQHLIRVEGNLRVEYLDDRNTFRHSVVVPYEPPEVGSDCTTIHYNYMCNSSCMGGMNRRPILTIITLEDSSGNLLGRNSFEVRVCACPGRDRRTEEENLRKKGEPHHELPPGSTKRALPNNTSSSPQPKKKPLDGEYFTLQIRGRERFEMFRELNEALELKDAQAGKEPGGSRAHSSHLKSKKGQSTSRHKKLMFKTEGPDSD

Structure (SMILES)	activation
CCCN(CCC)[C@@H]1CCc2ccc(O)cc2C1	-24.8% (inactive)
C[N+](C)(C)CC#CCOC(=O)Nc1cccc(Cl)c1	13.3% (inactive)
C[C@]12N[C@H](Cc3ccccc31)c1ccccc12	-0.686% (inactive)
O=S1(=O)N(CCN2CC=C(c3c[nH]c4cc(F)ccc34)CC2)c2cccc3c2N1CCC3	24.1% (inactive)
O=C1CCCN1CC#CCN1CCCC1	-14.5% (inactive)
COc1ccc(C(CN(C)C)C2(O)CCCCC2)cc1 (stereo not drawn)	-16.7% (inactive) and -7.09% (inactive) and -5.45% (inactive)
CS(=N)(=O)CC[C@H](N)C(=O)O (stereo partly drawn)	-13.1% (inactive)
C#CCN[C@H](C)Cc1ccccc1	4.01% (inactive)
CC(C)(C)c1cc(C=C(C#N)C#N)cc(C(C)(C)C)c1O	6.66% (inactive)
CCCCc1ccc(C(=O)O)nc1	16.6% (inactive)
NCCc1ccc(S(=O)(=O)F)cc1	-21.4% (inactive)
CC12NC(Cc3ccccc31)c1ccccc12 (stereo not drawn)	6.02% (inactive)
CCCN(CCC)[C@H]1CCc2c(F)ccc(O)c2C1	15.8% (inactive)
OC1CCCCC1N1CCC(c2ccccc2)CC1 (stereo not drawn)	-21.4% (inactive)
NCC(O)c1ccc(O)cc1 (stereo not drawn)	-4.18% (inactive) and -26.8% (inactive)
CCCN(CCC)[C@@H]1CCc2cccc(O)c2C1	20% (inactive)
C[C@@H]1O[C@@H](O[C@H]2C[C@@H](O)[C@]3(CO)[C@@H]4C(CC[C@]3(O)C2)[C@@]2(O)CC[C@H]([C@@H]3COC(=O)C3)[C@@]2(C)C[C@H]4O)[C@H](O)[C@H](O)[C@H]1O (stereo partly drawn)	-50% (inactive)
Cc1o[nH]c(=O)c1CC(N)C(=O)O (stereo not drawn)	16.8% (inactive)
Nc1cc2c(ncn2CCOCP(=O)(O)O)c(=O)[nH]1	-41.7% (inactive)
CN(N=O)c1cc(O)ccc1O	-33.2% (inactive)

Structure (SMILES)	activation
O=c1[nH]oc2c1CCNC2	-18.6% (inactive) and 14.5% (inactive)
CCCN1CCc2cc(O)cc3c2[C@H]1Cc1ccc(O)c(O)c1-3	23.3% (inactive)
CC(C)NC(C)Cc1ccc(I)cc1 (stereo not drawn)	-3.39% (inactive)
NNC(=O)c1ccc(O)cc1	-20.3% (inactive)
CC(C)(O)[C@@H]1C2OC(=O)[C@@H]1[C@]1(O)C[C@H]3O[C@]34C(=O)O[C@H]2[C@]14C (tested in a mixture with another compound)	10.1% (inactive)
NCCc1c[nH]c2ccc(O)cc12	-1.52% (inactive)
[Cl-].[Cl][Pt].[NH2-].[NH2-].c1ccncc1	-12% (inactive)
c1ccc2cc(CC3=NCCN3)ccc2c1	-13.6% (inactive)
O=C(N[C@H]1CN2CCC1CC2)c1ccc(Cl)cc1	0.903% (inactive) and 6.33% (inactive) and -27.4% (inactive)
CCCN1CCc2cccc3c2[C@H]1Cc1ccc(O)c(O)c1-3	-13.3% (inactive)
CCCN1CCC[C@@H]2Cc3nc(N)ncc3C[C@H]21	-29.3% (inactive) and -27.1% (inactive)
O=C1NCN(c2ccccc2)C12CCN(CC1COc3ccccc3O1)CC2 (stereo not drawn)	-13.1% (inactive)
NC(=O)c1ccc(OCC(O)CN2CC=C(c3ccc(F)cc3)CC2)cc1 (stereo not drawn)	5.52% (inactive)
CNCCc1ccc(O)c(O)c1	-26.5% (inactive)
CN1CCC(c2c[nH]c3ccc(O)cc23)CC1	-20.9% (inactive)
NC(C(=O)O)c1cc(=O)[nH]o1 (stereo not drawn)	-10.1% (inactive)
O=C(O)Cc1cnc[nH]1	-6.89% (inactive)
NC(=O)COc1c(F)cc(SCCNS(=O)(=O)c2ccccc2)cc1F	-8.4% (inactive)
c1ccc2sc(C3(N4CCCCC4)CCCCC3)cc2c1	14.7% (inactive)

biological target: Aldehyde dehydrogenase, mitochondrial (Homo sapiens) (UniProt P05091); experiment: qHTS for Inhibitors of the Aldehyde Dehydrogenase Family (ALDH2) Validation screens (AID 2061302; active means well fitted inhibition curve with a large enough effect; title and protocol of this record describe different tests; further: potency means the concentration at half of the fitted maximal effect); details: ALDH inhibition qHTS; series mostly up to 42.6 µM

Structure (SMILES)	Potency
CCCN(CCC)[C@@H]1CCc2ccc(O)cc2C1	inactive
C[N+](C)(C)CC#CCOC(=O)Nc1cccc(Cl)c1	10 µM (active)
C[C@]12N[C@H](Cc3ccccc31)c1ccccc12	inactive
O=S1(=O)N(CCN2CC=C(c3c[nH]c4cc(F)ccc34)CC2)c2cccc3c2N1CCC3	inactive
O=C1CCCN1CC#CCN1CCCC1	inactive
COc1ccc(C(CN(C)C)C2(O)CCCCC2)cc1 (stereo not drawn)	inactive
CS(=N)(=O)CC[C@H](N)C(=O)O (stereo partly drawn)	inactive
C#CCN[C@H](C)Cc1ccccc1	inactive
CC(C)(C)c1cc(C=C(C#N)C#N)cc(C(C)(C)C)c1O	inactive
CCCCc1ccc(C(=O)O)nc1	inactive
NCCc1ccc(S(=O)(=O)F)cc1	inactive
CC12NC(Cc3ccccc31)c1ccccc12 (stereo not drawn)	inactive
CCCN(CCC)[C@H]1CCc2c(F)ccc(O)c2C1	inactive
OC1CCCCC1N1CCC(c2ccccc2)CC1 (stereo not drawn)	inactive
NCC(O)c1ccc(O)cc1 (stereo not drawn)	inactive
CCCN(CCC)[C@@H]1CCc2cccc(O)c2C1	inactive
C[C@@H]1O[C@@H](O[C@H]2C[C@@H](O)[C@]3(CO)[C@@H]4C(CC[C@]3(O)C2)[C@@]2(O)CC[C@H]([C@@H]3COC(=O)C3)[C@@]2(C)C[C@H]4O)[C@H](O)[C@H](O)[C@H]1O (stereo partly drawn)	inactive
Cc1o[nH]c(=O)c1CC(N)C(=O)O (stereo not drawn)	inactive
Nc1cc2c(ncn2CCOCP(=O)(O)O)c(=O)[nH]1	inactive
CN(N=O)c1cc(O)ccc1O	0.794 µM (active)

Structure (SMILES)	Potency
O=c1[nH]oc2c1CCNC2	inactive
CCCN1CCc2cc(O)cc3c2[C@H]1Cc1ccc(O)c(O)c1-3	inactive
CC(C)NC(C)Cc1ccc(I)cc1 (stereo not drawn)	inactive
NNC(=O)c1ccc(O)cc1	inactive
CC(C)(O)[C@@H]1C2OC(=O)[C@@H]1[C@]1(O)C[C@H]3O[C@]34C(=O)O[C@H]2[C@]14C (tested in a mixture with another compound)	inactive
NCCc1c[nH]c2ccc(O)cc12	inactive
[Cl-].[Cl][Pt].[NH2-].[NH2-].c1ccncc1	inactive
c1ccc2cc(CC3=NCCN3)ccc2c1	inactive
O=C(N[C@H]1CN2CCC1CC2)c1ccc(Cl)cc1	inactive
CCCN1CCc2cccc3c2[C@H]1Cc1ccc(O)c(O)c1-3	inactive
CCCN1CCC[C@@H]2Cc3nc(N)ncc3C[C@H]21	inactive
O=C1NCN(c2ccccc2)C12CCN(CC1COc3ccccc3O1)CC2 (stereo not drawn)	inactive
NC(=O)c1ccc(OCC(O)CN2CC=C(c3ccc(F)cc3)CC2)cc1 (stereo not drawn)	inactive
CNCCc1ccc(O)c(O)c1	inactive
CN1CCC(c2c[nH]c3ccc(O)cc23)CC1	inactive
NC(C(=O)O)c1cc(=O)[nH]o1 (stereo not drawn)	inactive
O=C(O)Cc1cnc[nH]1	inactive
NC(=O)COc1c(F)cc(SCCNS(=O)(=O)c2ccccc2)cc1F	inactive
c1ccc2sc(C3(N4CCCCC4)CCCCC3)cc2c1	inactive
